Only a selection was taken, and hits are over-represented in it overall.
Dicer processing: human Dicer pre-microRNA cleavage inhibition | 47,000 compounds, 6% hits | cat-ELCCA pre-miR-21 Dicer processing, chemiluminescence; hits give high values | Q9UPY3 | z-score at 25 µM; in the data active means z-score above about 3, passing the limit was not always enough;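 further: higher signal means more uncleaved substrate so more Dicer inhibition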
Target sequence (Q9UPY3 whole entry, looked up): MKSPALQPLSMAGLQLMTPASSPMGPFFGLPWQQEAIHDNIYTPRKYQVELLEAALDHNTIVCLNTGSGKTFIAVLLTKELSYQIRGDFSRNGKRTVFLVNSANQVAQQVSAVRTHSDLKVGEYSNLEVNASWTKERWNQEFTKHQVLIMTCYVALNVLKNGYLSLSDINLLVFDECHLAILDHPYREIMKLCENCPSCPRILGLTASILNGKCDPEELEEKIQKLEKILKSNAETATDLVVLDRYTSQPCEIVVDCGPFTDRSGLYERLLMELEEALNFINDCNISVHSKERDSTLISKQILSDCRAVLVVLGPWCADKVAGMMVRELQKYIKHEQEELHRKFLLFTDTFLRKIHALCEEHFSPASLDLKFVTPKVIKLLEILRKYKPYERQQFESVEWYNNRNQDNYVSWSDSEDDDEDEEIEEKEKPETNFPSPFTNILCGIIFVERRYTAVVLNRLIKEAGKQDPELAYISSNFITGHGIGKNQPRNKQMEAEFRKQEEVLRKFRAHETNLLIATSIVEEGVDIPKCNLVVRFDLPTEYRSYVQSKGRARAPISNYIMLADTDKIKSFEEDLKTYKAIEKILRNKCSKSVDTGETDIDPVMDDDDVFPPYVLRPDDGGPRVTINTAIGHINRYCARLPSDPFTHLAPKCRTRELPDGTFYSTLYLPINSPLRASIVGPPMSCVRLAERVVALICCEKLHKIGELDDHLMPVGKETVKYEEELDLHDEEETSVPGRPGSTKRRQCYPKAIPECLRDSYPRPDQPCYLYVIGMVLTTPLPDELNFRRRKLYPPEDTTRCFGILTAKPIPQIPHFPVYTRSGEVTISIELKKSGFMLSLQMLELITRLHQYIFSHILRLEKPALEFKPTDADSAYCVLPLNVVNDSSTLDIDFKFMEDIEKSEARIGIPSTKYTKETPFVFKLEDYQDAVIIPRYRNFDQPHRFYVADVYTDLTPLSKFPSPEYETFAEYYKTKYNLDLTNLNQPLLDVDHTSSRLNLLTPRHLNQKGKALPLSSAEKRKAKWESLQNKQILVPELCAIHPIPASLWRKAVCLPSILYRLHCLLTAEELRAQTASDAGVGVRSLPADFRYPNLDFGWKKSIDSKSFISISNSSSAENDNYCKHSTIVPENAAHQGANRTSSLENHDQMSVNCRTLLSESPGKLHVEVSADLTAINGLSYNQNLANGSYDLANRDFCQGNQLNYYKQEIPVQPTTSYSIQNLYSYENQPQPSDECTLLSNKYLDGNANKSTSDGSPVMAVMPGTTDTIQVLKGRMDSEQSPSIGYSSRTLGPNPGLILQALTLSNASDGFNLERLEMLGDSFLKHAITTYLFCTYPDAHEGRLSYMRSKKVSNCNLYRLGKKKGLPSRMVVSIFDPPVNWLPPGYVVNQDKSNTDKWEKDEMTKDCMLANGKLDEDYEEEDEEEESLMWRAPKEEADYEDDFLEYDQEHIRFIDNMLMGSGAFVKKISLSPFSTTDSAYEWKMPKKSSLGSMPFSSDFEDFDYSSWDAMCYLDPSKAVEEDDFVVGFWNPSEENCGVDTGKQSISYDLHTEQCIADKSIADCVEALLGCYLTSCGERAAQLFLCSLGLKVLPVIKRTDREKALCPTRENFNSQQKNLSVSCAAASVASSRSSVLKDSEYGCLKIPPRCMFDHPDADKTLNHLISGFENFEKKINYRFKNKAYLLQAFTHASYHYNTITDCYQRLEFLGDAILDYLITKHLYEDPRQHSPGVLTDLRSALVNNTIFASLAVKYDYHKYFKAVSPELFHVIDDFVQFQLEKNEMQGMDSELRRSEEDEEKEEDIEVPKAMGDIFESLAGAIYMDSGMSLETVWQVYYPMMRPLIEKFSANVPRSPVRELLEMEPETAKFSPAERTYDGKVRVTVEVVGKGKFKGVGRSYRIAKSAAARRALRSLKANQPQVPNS
Of the large screens only hits and unclear results are named; the others gave an inactive call.

O=S(=O)(CCc1ccncc1)c1ccc(Cl)cc1	Dicer processing 4.3
COc1ccc(S(=O)(=O)N2CC(=O)Nc3ccccc32)cc1Br	none
CC(=O)OCc1ccccc1S(=O)(=O)c1ccccc1COC(C)=O	none
Cc1cc(C)nc(N2CCN(C(=O)CSc3nc4ccccc4nc3N3CCOCC3)CC2)n1	none
CC(=O)/C(C=Nc1c(F)cccc1Cl)=C(\C)O	none
CCOC(=O)c1[nH]c(C)c(/C(C)=N/O)c1C	none
CC(C)(C)c1ccc2c(c1)CN(Cc1ccccc1)CO2	none
Oc1c(C(c2ccc(F)cc2)N2CCCCC2)ccc2cccnc12 (configuration not stated)	Dicer processing 3.7
OC(CN1CCOCC1)Cn1c2ccc(Br)cc2c2cc(Br)cc(Br)c21 (configuration not stated)	none
NN/C(=N\S(=O)(=O)c1ccccc1)NNc1ccccc1	none
COc1ccccc1OCCSc1nc(C)cc(=O)[nH]1	none
O=C(Nc1nc2c(s1)Cc1ccccc1-2)c1ccc(F)c(Cl)c1	none
CCOC(=O)NC(=O)CC(=O)NC(=O)OCC	none
CN(n1cnc2ccsc2c1=O)S(=O)(=O)c1ccc(Cl)cc1	none
O=S(=O)(Nc1ccc(C(F)(F)F)cn1)c1ccccc1	none
COc1ccc(C2Oc3ccccc3C3CC(c4ccccc4O)=NN32)cc1O (configuration not stated)	none
CCCOc1ccc(N2C(=O)CC(SCC(=O)O)C2=O)cc1 (configuration not stated)	none
COC(=O)c1sc2ccccc2c1OC(=O)c1ccccc1Cl	none
CCCCNC(=O)c1cc(S(=O)(=O)N(C)C)oc1C	none
CC1C(c2ccccc2)OCCN1CN1C(=O)c2ccccc2C1=O (configuration not stated)	Dicer processing 3.7
CCCCSc1nnc2c(n1)OC(c1ccc(C)o1)N(C(C)=O)c1ccccc1-2 (configuration not stated)	none
CCOC(=O)c1cc(C#N)c(=O)[nH]c1C(F)(F)F	none
O=c1cc(-c2ccccc2)oc2ccc(-c3nn[nH]n3)cc12	none
C=CCn1c(SCc2n[nH]c(=S)n2C)nnc1-c1ccccc1	none
COc1ccc(C2CC(=O)C3=C(C2)Nc2ccccc2NC3c2ccc(F)c(F)c2)cc1 (configuration not stated)	none
CCOC(=O)C(O)(NC(=O)c1ccccc1C)C(F)(F)F (configuration not stated)	none
CSC(N)=Nc1cc(Cl)ccc1Cl	none
O=C(NCc1ccccn1)c1cc2n(n1)C(C(F)(F)F)CC(c1ccco1)N2 (configuration not stated)	none
Cc1ccc(N2CC(C)Cn3c2nc2c3c(=O)n(CC(=O)O)c(=O)n2C)cc1C (configuration not stated)	none
O=C(O)c1cccc(Cn2cnc([N+](=O)[O-])n2)c1	none
Cc1cc(C)nc(/N=C/c2ccccc2O)c1	none
CCOC(=O)C(NC(=O)CC)(Nc1ccccc1F)C(F)(F)F (configuration not stated)	none
CCOC(=O)C(NC(=O)c1ccccc1Cl)(Nc1ccc(C)cn1)C(F)(F)F (configuration not stated)	Dicer processing 3
Cc1cc(C)nc(N2CCC(NC3CC(=O)N(c4ccc(F)c(Cl)c4)C3=O)CC2)n1 (configuration not stated)	none
Cn1c(Cn2c3ccccc3c3ccccc32)nnc1Sc1ncccc1[N+](=O)[O-]	none
O=C(CSC1=NCCS1)Nc1nc2ccccc2s1	none
CCC(C)NC(=O)CN1C(=O)NC2NC(=O)NC21 (configuration not stated)	Dicer processing 4.5
COc1ccc(Oc2coc3cc(OC(=O)c4ccco4)ccc3c2=O)cc1	none
O=S(=O)(Nc1nc(SCc2ccc(Cl)cc2)n[nH]1)c1ccc(-c2ccccn2)s1	Dicer processing 3.4
Cc1c(C)c(C)c(CSC(N)=Nc2ccc(F)cc2)c(C)c1C	Dicer processing 3.3
CSc1ccc(NC(=O)c2cc3c4c(sc3nc2N)CCC4)cc1	none
CCCC(Nc1ncnc2ccccc12)C(=O)O (configuration not stated)	none
c1ccc(-c2noc(CSc3nnc(-c4ccco4)n3-c3ccccc3)n2)cc1	none
CCOC(=O)c1ccc(-n2nnc(/C=C/C=C/N3CCCC3)n2)cc1	none
COc1ccc(O)c(C2=NN3C(C2)c2ccccc2OC3c2ccc(OC)c(O)c2)c1 (configuration not stated)	none
CCSc1nnc2[nH]c(=O)cc(N)n12	none
CC(C)(C)c1ccc(-c2nc3ccccc3c(=O)o2)cc1	none
O/N=C/c1cc(C(F)(F)F)cc(C(F)(F)F)c1	none
CC1(C)Cc2c(sc(NC(=O)C(c3ccccc3)c3ccccc3)c2C#N)CO1	Dicer processing 4.5
COC(=O)c1ccccc1S(=O)(=O)N1CCc2[nH]c3ccc(F)cc3c2C1	none
CCN(CCN)c1ccc2c(=O)[nH][nH]c(=O)c2c1	none
Cc1ccc2oc(-c3ccco3)c(O)c(=O)c2c1	none
Cc1occc1-c1nnc(SCCC(=O)O)o1	none
O=C(CSc1nc2ccccc2s1)Nc1nccs1	none
COCCOC(=O)C1=C(C)NC2=C(C(=O)CC(c3ccccc3)C2)C1c1cccc(OC)c1OC (configuration not stated)	Dicer processing 7.2
CC1CN(c2ccc(F)cc2)c2nc3c(c(=O)n(CC(=O)O)c(=O)n3C)n2C1 (configuration not stated)	none
Cc1nc2cc(NCc3ccco3)ccc2n1C	none
CCOC(=O)c1c(NC(=O)CCC(=O)OC)sc2c1CCCC2	none
Nc1ncnc2c1ncn2CC(O)CO (configuration not stated)	Dicer processing 6.8
CC1=CC(C)(C)N(C(=O)CSc2nc3ccccc3o2)c2ccccc21	none
C#CC(O)(c1ccc(OC)cc1)c1ccccc1F (configuration not stated)	Dicer processing 4.1
Cc1nnc(SCc2nc(-c3ccc(Cl)cc3)no2)n1-c1ccccc1	none
COc1ccccc1-n1cnc2cc(NCc3ccco3)ccc21	Dicer processing 6.5
Nc1cc(=O)[nH]c2nnc(SCCc3ccccc3)n12	Dicer processing 4.07
Cc1ccc(C)n1-c1ccc(Cl)cc1C(=O)O	Dicer processing 12.3
Cc1ccc(-c2cc(O)cc3sc(=O)oc23)cc1Cl	Dicer processing 5.3
FC(F)(F)c1cc(-c2ccc(Br)cc2)nc2ncnn12	none
O=C1CC(c2ccccc2)CC2=C1C(c1cccs1)Nc1ccccc1N2 (configuration not stated)	none
CSc1nnc2c(n1)OC(c1ccc(OCC(=O)O)cc1)Nc1ccccc1-2 (configuration not stated)	none
CCCOc1ccc(C2C(C#N)=C(C)NC3=C2C(=O)CC(C)(C)C3)cc1OC (configuration not stated)	none
C=CCN(C1=NC(C)(C)C(=C)S1)c1ccc(C)cc1C	none
Cn1nccc1NC(=O)c1nccnc1C(=O)O	none
CCOC(=O)C(NC(=O)Nc1ccccc1)(Nc1cccc(C)c1)C(F)(F)F (configuration not stated)	none
Cc1cccc(C(=O)c2ccccc2C(=O)O)c1	none
CC(C)c1ccc(S(=O)(=O)N(C(=O)c2ccncc2)c2ccc3oc(=O)sc3c2)cc1	none
CCOc1ccc(OCC)c2sc(C)nc12	Dicer processing 3.2
CCN1c2ccccc2-c2nc3ccccc3n2C1c1ccsc1 (configuration not stated)	none

Bioassay records from PubChem.
